The values below come from PubChem BioAssay (NCI).

About 83,000 compounds went through this panel and 20% of them were active in at least one assay; those are over-represented in the sample as a whole.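 48-hour exposure, single concentration, 96-well plates; percent growth endpoint where 0 means no net growth. Active: below 10.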 A number with no mark means an inactive call. Active and inactive are the calls of the source.

Common to all, as to assay: NCI-60 one-dose screen, 48 h (100 = growth as untreated, 0 = no growth, -100 = all killed)
The subject of experiment [1] is HCT-15 colon. Particulars: 10 µM unless noted.
Experiment [2] has as its system HT29 colon. As to conditions: 10 µM unless noted.
For experiment [3], the system named is SNB-75 CNS. Particulars: 10 µM unless noted.
Experiment [4] has as its system SNB-19 CNS. Particulars: 10 µM unless noted.
In experiment [5] the test system is U251 CNS. Particulars: 10 µM unless noted.
Experiment [6] concerns PC-3 prostate. Particulars: 10 µM unless noted.
Experiment [7] concerns SK-MEL-5 melanoma. Particulars: 10 µM unless noted.
Experiment [8] deals with UACC-62 melanoma. As to conditions: 10 µM unless noted.
For experiment [9], the system named is LOX IMVI melanoma. As to conditions: 10 µM unless noted.
Experiment [10] has as its system SK-MEL-28 melanoma. Particulars: 10 µM unless noted.
Experiment [11] concerns SK-MEL-2 melanoma. Particulars: 10 µM unless noted.
Experiment [12] deals with EKVX NSCLC. Particulars: 10 µM.
Experiment [13] has as its system SN12C renal. Particulars: 10 µM unless noted.
Experiment [14] deals with UO-31 renal. Particulars: 10 µM unless noted.
The test system of experiment [15] is TK-10 renal. Particulars: 10 µM unless noted.
In experiment [16] the test system is ACHN renal. As to conditions: 10 µM unless noted.
Experiment [17] deals with CAKI-1 renal. As to conditions: 10 µM unless noted.
The test system of experiment [18] is A498 renal. As to conditions: 10 µM unless noted.
Experiment [19] relates to MOLT-4 leukemia. Particulars: 10 µM unless noted.
Experiment [20] relates to CCRF-CEM leukemia. As to conditions: 10 µM.

Take `CCC(C)(C)c1ccc(OCCCCCCN2CCNCC2)cc1`: the growth in experiment [1] is -36.1% (active); in experiment [2], 8.87% (active); in experiment [3], 60.5%; in experiment [4] it was 68.6%; in experiment [5], 18.8%; in experiment [6] it was 64.3%. Moreover, the growth in [7] is 34.2%; in experiment [8], 85.6%; in experiment [9], -47.1% (active); in experiment [10] it was 74.2%; in experiment [11], 96.9%; in [12], 115%. Besides, the growth in experiment [13] was 88.2%; in [14] it was 63.5%; in experiment [15], 90.4%; in experiment [16], 42.6%; in experiment [17], 70%; in [18], 71.2%. Further, the growth in experiment [19] is 10.4%.
With `COc1ccc(/C(=C(\c2ccccc2)[N+](=O)[O-])c2ccc(OCCN3CCCC3)cc2)cc1`, the growth in [1] is 6.54% (active); in experiment [2] it was 9.77% (active); in experiment [3], 76%; in experiment [4] it was 87.8%; in experiment [5] it was 74.1%; in experiment [6], 69.4%. Further, the growth was -78.2% (active) in experiment [7]; 38.4% in [8]; -20.1% (active) in experiment [9]; -10.3% (active) in experiment [10]; 79.4% in experiment [11]; 96.9% in [12]. The growth in [13] was 83.4%; in experiment [14], 28.1%; in experiment [15] it was 80.4%; in [16], 75.4%; in experiment [17], 76.9%; in experiment [20], 67.6%. In experiment [19], the growth was 71.9%.
As for `Cc1nnc(-c2cc3c(ccc4ccccc43)oc2=O)c2cn(-c3ccc(Cl)cc3)nc12`, the growth in [1] was 87.4%; in [2], 95.4%; in experiment [3], 82.4%; in [4], 96.4%; in [5], 87.1%; in experiment [6] it was 88.6%. The growth in experiment [7] was 96%; in [8] it was 90.9%; in experiment [9] it was 79.9%; in [10], 118%; in [11], 95.4%; in experiment [12] it was 84%. The growth in experiment [13] is 99.5%; in [14], 66.2%; in [15] it was 151%; in experiment [16], 97.5%; in [18], 103%; in [20] it was 74.1%. The growth in experiment [19] was 75.4%.
As for `CCCCCc1ccnc(CC(=O)c2ccc(OC)cc2)c1`, the growth was 99.7% in experiment [1]; 70.5% in experiment [2]; 85.7% in experiment [3]; 97.8% in [4]; 88.7% in experiment [5]; 76.1% in experiment [6]. Besides, the growth in experiment [7] is 79.4%; in [8], 89.5%; in experiment [9] it was 85%; in [10], 104%; in [11], 98.2%; in [12], 92.5%. The growth in experiment [13] was 91.8%; in experiment [14], 79.6%; in experiment [15], 82%; in [16] it was 93.2%; in experiment [17], 104%; in experiment [20] it was 87.8%. Besides, the growth in experiment [19] is 98.7%.
As for `O=C(C(=O)N1CCOCC1)c1ccc(O[C@H]2O[C@H](CO)[C@@H](O)[C@H](O)[C@@H]2O)cc1`, the growth in experiment [1] was 97.4%; in experiment [2], 93.4%; in experiment [3], 100%; in experiment [4], 109%; in experiment [5] it was 104%; in experiment [6] it was 88.8%. For the same compound, the growth was 97.4% in experiment [7]; 97.1% in experiment [8]; 102% in [9]; 117% in experiment [10]; 107% in experiment [11]; 116% in experiment [12]. In addition, the growth in [13] is 101%; in experiment [14], 91.5%; in [15], 103%; in experiment [16] it was 95%; in [17], 100%; in [20] it was 109%. Moreover, the growth in experiment [19] was 103%.
Turning to `O=C(/C=C1\C(=O)N(Cc2ccc([N+](=O)[O-])cc2)c2ccccc21)c1ccc(OCCN2CCCC2)cc1`, the growth is 15.4% in [1]; 17.4% in experiment [2]; 65.3% in experiment [3]; 95.1% in experiment [4]; 84.7% in [5]; 77% in [6]. Further, the growth in experiment [7] is 88.5%; in [8] it was 85.8%; in experiment [9], 16.7%; in experiment [10], 104%; in [11], 93.7%; in [12], 71.5%. Also, the growth in [13] is 37.3%; in experiment [14] it was 40.8%; in experiment [15], 82.8%; in [16], 45.7%; in experiment [18] it was 83.1%; in [20], 15.2%. In addition, the growth in experiment [19] was 9.27% (active).
Regarding `COc1ccc2cc(C(C)C(=O)Nc3ccc(S(=O)(=O)Nc4cc(C)on4)cc3)ccc2c1` (stereo unspecified), the growth was 93.8% in [1]; 121% in experiment [2]; 99.7% in experiment [3]; 117% in experiment [4]; 98.9% in experiment [5]; 104% in experiment [6]. The growth is 110% in experiment [7]; 108% in experiment [8]; 96.2% in experiment [9]; 111% in experiment [10]; 117% in experiment [11]; 97.5% in [12]. Also, the growth in experiment [13] is 116%; in [14] it was 90%; in experiment [15], 103%; in [16] it was 97.3%; in experiment [17] it was 86.4%; in experiment [19], 106%.
For `COC(=O)C(C)[C@H]1CC[C@@H]2[C@]1(C)CC=C1[C@]23C=C[C@]2(C[C@@H](OC(C)=O)CC[C@]12C)C(C(=O)OC)C3C(=O)OC` (stereo partly specified), the growth in experiment [1] is 61.5%; in experiment [2] it was 95.2%; in experiment [3], 98.5%; in [4] it was 95.9%; in experiment [5] it was 88.8%; in experiment [6] it was 57.1%. Moreover, the growth in experiment [7] was 60.6%; in experiment [8], 79.9%; in experiment [9], 91.7%; in experiment [10] it was 95%; in experiment [11] it was 100%; in experiment [12], 86.1%. In addition, the growth is 100% in experiment [13]; 86.7% in experiment [14]; 109% in experiment [15]; 112% in experiment [16]; 94.7% in [17]; 106% in experiment [18]. The growth in experiment [19] is 46.7%.
